Assay [1] deals with human AMP-activated Protein Kinase, alpha 1 (AMPKa1), PRKAA1 (gene 5562) (UniProt Q13131). The assay is described as follows: NVS_ENZ_hAMPKa1: NovaScreen (NVS) Enzymatic Assay for human AMP-activated Protein Kinase, alpha 1 (AMPKa1) (AID 2283130). The procedure, abridged: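 Compounds were screened in duplicate at 25 uM, and those reaching ~30% inhibition were titrated up to 50 uM. The enzyme was recombinant human AMPKα1, and kinase turnover was read by fluorescence/mobility shift 1 h post-dosing as loss of signal versus DMSO.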
Sequence of human AMP-activated Protein Kinase, alpha 1 (AMPKa1), PRKAA1 (gene 5562) (Q13131 whole entry, looked up): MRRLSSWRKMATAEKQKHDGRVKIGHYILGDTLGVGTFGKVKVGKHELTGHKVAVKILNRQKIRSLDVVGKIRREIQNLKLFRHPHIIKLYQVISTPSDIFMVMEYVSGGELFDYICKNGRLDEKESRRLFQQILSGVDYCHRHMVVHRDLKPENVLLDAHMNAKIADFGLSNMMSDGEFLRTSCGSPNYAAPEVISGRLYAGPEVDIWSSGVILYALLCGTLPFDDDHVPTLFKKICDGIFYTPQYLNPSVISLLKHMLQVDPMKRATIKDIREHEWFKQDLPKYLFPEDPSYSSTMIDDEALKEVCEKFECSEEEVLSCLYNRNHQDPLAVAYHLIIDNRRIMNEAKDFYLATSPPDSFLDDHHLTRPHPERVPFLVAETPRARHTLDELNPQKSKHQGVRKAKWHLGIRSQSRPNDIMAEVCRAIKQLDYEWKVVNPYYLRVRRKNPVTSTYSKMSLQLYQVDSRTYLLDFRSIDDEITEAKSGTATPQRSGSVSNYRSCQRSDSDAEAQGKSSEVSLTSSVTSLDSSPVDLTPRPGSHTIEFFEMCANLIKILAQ

Assay [2] deals with human Acid Phosphatase 1 (ACP1), ACP1 (gene 52) (UniProt P24666). The assay is described as follows: NVS_ENZ_hACP1: NovaScreen (NVS) Enzymatic Assay for human Acid Phosphatase 1 (ACP1) (AID 2283136). The procedure, abridged: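 Cell-free fluorescence read-out of phosphatase activity, substrate and product separated by mobility shift, taken 1.5 h after compound addition; protein produced in Sf9. Single 25 uM duplicate screen, followed by concentration series for actives, scored as signal loss relative to DMSO.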
Sequence of human Acid Phosphatase 1 (ACP1), ACP1 (gene 52) (P24666 whole entry, looked up): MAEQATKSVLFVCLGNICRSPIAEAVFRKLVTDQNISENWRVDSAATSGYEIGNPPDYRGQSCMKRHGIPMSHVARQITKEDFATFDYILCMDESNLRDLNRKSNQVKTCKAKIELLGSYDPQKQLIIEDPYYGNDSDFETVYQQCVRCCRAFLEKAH

The target of assay [3] is human Beta-secretase (BACE), BACE1 (gene 23621) (UniProt P56817). The assay is described as follows: NVS_ENZ_hBACE: NovaScreen (NVS) Enzymatic Assay for human Beta-secretase (BACE) (AID 2283140).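 Further: hits are inhibitors that reduce fluorescent substrate signal versus DMSO.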 The procedure, abridged: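 SF9-expressed enzyme, cell-free; fluorescent substrate readout after 1 h. Screened at 25 uM single concentration, duplicate; hits retested in concentration series. Activity relative to DMSO baseline, loss-of-signal.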
Sequence of human Beta-secretase (BACE), BACE1 (gene 23621) (P56817 whole entry, looked up): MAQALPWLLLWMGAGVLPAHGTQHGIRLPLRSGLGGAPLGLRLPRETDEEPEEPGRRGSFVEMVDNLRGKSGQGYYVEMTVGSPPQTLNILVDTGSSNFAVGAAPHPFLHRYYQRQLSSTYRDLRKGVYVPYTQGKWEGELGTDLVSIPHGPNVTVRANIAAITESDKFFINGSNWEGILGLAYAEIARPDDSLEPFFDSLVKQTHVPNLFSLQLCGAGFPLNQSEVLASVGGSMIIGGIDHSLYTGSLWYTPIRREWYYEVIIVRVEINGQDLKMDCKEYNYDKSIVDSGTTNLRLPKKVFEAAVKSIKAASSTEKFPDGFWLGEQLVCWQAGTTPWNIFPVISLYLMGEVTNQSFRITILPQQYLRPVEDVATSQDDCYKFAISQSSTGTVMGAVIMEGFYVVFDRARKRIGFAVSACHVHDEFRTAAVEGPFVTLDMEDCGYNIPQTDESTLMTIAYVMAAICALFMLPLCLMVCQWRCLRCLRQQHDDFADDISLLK

The target in assay [4] is human AKT serine/threonine Kinase 2 (AKT2), AKT2 (gene 208) (UniProt P31751). The assay is described as follows: NVS_ENZ_hAKT2: NovaScreen (NVS) Enzymatic Assay for human AKT serine/threonine Kinase 2 (AKT2) (AID 2283141). The procedure, abridged:
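Cell-free fluorescence/electrophoretic mobility shift readout of recombinant human AKT2 activity, 1 h after chemical dosing. Duplicate primary screen at 25 uM, then singleton concentration-response up to 50 uM; loss of signal versus DMSO baseline.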

Assay [5] deals with Caspase-3 (Homo sapiens) (UniProt P42574). The assay is described as follows: NVS_ENZ_hCASP3: NovaScreen (NVS) Enzymatic Assay for human Caspase 3 (CASP3) (AID 2283139). A digest of the protocol:
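Single-concentration screening at 25 uM in duplicate, with concentration-response follow-up to a 50 uM maximum for chemicals passing the threshold. Caspase-3 (human, E. coli-expressed) activity was read as substrate fluorescence after 1 h, with loss of signal relative to DMSO.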

Assay [6] has as its target Caspase-1 (Homo sapiens) (UniProt P29466). The assay is described as follows: NVS_ENZ_hCASP1: NovaScreen (NVS) Enzymatic Assay for human Caspase 1 (CASP1) (AID 2283132). A digest of the protocol:
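Compounds were first tested in duplicate at 25 uM, with follow-up concentration series up to 50 uM. The bacterially expressed enzyme was read by fluorescence at 1 h post-dosing. Signal loss versus DMSO baseline indicates reduced enzyme activity.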

The target of assay [7] is human Caspase 5 (CASP5), CASP5 (gene 838) (UniProt P51878). Kind of assay: NVS_ENZ_hCASP5: NovaScreen (NVS) Enzymatic Assay for human Caspase 5 (CASP5) (AID 2283137). A digest of the protocol:
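Fluorescent substrate readout of CASP5 activity (loss-of-signal), measured 2 h post-dose. Protein expressed in E. coli. Primary screen duplicate at 25 uM; actives meeting threshold (e.g., 30% inhibition) rerun singleton, max 50 uM.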

Assay [8] deals with human Caspase 2 (CASP2), CASP2 (gene 835) (UniProt P42575). The assay is described as follows: NVS_ENZ_hCASP2: NovaScreen (NVS) Enzymatic Assay for human Caspase 2 (CASP2) (AID 2283135). The procedure, abridged: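 Single-point duplicate testing at 25 uM preceded concentration series topping at 50 uM. Activity of the recombinant E. coli-derived protease was followed by fluorescent substrate cleavage 1 h post-dosing, relative to DMSO.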
Sequence of human Caspase 2 (CASP2), CASP2 (gene 835) (P42575 whole entry, looked up): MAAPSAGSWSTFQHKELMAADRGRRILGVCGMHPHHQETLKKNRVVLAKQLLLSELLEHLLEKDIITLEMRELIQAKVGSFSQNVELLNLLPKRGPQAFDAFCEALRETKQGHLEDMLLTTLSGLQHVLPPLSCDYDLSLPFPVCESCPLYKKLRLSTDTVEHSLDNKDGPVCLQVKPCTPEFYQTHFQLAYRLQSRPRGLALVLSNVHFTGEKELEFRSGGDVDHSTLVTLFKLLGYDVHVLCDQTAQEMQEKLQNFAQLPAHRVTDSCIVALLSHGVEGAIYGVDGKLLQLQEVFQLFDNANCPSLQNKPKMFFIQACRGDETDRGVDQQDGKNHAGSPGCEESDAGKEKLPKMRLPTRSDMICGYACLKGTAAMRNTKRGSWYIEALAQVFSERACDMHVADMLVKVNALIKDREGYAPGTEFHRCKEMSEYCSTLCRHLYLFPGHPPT

“And” between values parts separate entries of the source, which are not always exact repeats. Identical values can stand only once. Results filed as inconclusive are left out. More than one record can exist for a structure, and the calls need not agree. The source made the active and inactive calls. How the source made its calls: active means hit-call score of the fitted dose curve at least 0.9, where 1 is the maximum; inconclusive means response in the unintended direction; inactive means score below 0.9.

Sequence of human AKT serine/threonine Kinase 2 (AKT2), AKT2 (gene 208) (P31751 whole entry, looked up): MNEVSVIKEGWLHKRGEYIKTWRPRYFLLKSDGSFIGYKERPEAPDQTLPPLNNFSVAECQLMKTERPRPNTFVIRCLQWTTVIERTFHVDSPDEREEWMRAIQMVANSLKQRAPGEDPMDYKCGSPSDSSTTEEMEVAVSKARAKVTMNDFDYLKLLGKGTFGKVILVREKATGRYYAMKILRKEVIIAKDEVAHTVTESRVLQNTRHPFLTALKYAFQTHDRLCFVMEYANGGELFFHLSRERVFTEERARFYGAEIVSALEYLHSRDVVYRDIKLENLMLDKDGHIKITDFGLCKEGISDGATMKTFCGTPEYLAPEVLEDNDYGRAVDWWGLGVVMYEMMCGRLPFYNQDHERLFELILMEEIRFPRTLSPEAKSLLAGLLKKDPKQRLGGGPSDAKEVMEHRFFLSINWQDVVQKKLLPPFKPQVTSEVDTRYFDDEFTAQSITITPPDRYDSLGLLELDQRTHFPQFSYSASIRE
Sequence of Caspase-1 (Homo sapiens) (P29466 whole entry, looked up): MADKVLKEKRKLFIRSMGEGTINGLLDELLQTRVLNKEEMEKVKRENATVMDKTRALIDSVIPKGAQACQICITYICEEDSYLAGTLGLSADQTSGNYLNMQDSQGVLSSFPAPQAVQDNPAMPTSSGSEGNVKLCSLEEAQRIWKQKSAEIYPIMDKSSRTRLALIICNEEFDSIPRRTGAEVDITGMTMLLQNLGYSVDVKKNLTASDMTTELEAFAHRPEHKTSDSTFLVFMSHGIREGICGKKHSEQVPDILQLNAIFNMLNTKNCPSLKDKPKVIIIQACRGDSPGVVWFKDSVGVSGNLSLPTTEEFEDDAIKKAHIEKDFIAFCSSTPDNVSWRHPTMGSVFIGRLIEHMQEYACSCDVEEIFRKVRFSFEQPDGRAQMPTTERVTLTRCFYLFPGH
Sequence of human Caspase 5 (CASP5), CASP5 (gene 838) (P51878 whole entry, looked up): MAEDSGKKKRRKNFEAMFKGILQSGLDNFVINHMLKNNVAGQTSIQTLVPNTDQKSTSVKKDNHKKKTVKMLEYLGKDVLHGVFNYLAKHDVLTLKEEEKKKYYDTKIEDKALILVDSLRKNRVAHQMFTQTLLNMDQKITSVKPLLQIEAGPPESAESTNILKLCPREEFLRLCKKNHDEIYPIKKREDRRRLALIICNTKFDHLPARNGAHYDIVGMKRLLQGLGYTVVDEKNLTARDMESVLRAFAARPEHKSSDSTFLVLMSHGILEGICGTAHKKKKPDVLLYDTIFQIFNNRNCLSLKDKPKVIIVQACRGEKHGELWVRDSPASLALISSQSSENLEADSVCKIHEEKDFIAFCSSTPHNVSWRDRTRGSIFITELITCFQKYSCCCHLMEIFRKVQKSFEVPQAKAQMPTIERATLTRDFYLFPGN
Sequence of Caspase-3 (Homo sapiens) (P42574 whole entry, looked up): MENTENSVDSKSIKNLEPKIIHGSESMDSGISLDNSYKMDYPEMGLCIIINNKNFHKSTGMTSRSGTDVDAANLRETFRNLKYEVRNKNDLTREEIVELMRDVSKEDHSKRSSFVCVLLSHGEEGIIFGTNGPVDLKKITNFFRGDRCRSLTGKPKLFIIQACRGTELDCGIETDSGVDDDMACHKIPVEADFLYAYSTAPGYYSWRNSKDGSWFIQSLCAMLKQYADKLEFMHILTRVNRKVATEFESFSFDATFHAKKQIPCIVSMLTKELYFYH

For `Oc1cc(Cl)ccc1Oc1ccc(Cl)cc1Cl`, the call in assay [1], in assay [2] and in assay [3] was inactive. The AC50 in assay [3] is 25.5 µM (active) and 28.2 µM (active) and 7.92 µM (active); in assay [4] it was 41.4 µM (active).
Consider `Cc1cc(C)nc(NC(=O)NS(=O)(=O)c2ccccc2C(=O)OC2COC2)n1`, for which the result in assay [4] was inactive.
For the molecule `O=C1c2ccccc2C(=O)N1SC(Cl)(Cl)Cl`, the result in assay [5] was inactive.
With `O=C(O)C(F)(F)C(F)(F)C(F)(F)C(F)(F)C(F)(F)C(F)(F)C(F)(F)F`, the outcome in assay [6], in assay [2], in assay [7] and in assay [4] was inactive. For the same molecule, the half-maximal activity concentration (AC50) in assay [3] was 3.58 µM (active) and 1.2 µM (active).
For `C#CCN1C(=O)COc2cc(F)c(N3C(=O)C4=C(CCCC4)C3=O)cc21`, the call in assay [8] and in assay [2] was inactive.
As to `O=C(Nc1ccccc1)Nc1cnns1`, the AC50 in assay [3] is 10.7 µM (active).
For `CN1CSC(=S)N(C)C1`, the outcome in assay [6] and in assay [4] was inactive.

Source of the values: PubChem BioAssay (EPA / NIEHS).
